Results: PubChem BioAssay (Tox21)
Records with an inconclusive call do not appear. Calls of active or inactive are those of the source. Unless noted, calls follow the shape of the dose curve; as a rule, active = well fitted curve in the direction sought with a large enough effect in the repeat runs; inconclusive = weak or mixed curves; inactive = no such curve, though single readings can be large; an effect the other way counts as inactive or inconclusive.

Key:
[1] = qHTS assay to identify small molecule antagonists of the estrogen related receptor (ERR) signaling pathway from Tox21 library - cell viability counter screen (AID 1224834); also: nearly all actives have a fitted effect of over 30% in size
Summary of the method: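 Viability readout (CellTiter-Fluor fluorescence, 30 min at 37 C) multiplexed with the ERR assay; cells treated 17.5 h at 37 C with compounds delivered in DMSO.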

[2] = qHTS assay to identify small molecule agonists of the constitutive androstane receptor (CAR) signaling pathway - cell viability counter screen (AID 1224836); also: series mostly up to about 92 µM; nearly all actives have a fitted effect of over 45% in size
Summary of the method: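 Cells were seeded and incubated 4 hrs. Compounds were added across 15 concentrations together with PK11195 at 0.75 uM final. Plates were incubated 23 hrs at 37 C. CellTiter-Fluor was added and fluorescence measured.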

[3] = qHTS assay to identify small molecule antagonists of the constitutive androstane receptor (CAR) signaling pathway - cell viability counter screen (AID 1224837); also: series mostly up to about 92 µM; nearly all actives have a fitted effect of over 45% in size
Summary of the method: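 Fluorescence from CellTiter-Fluor served as the viability signal. Human hepatoma HepG2 cells stably bearing hCAR and CYP2B6-2.2kb received compound plus CITCO (50 nM final) for 23 hr.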

[4] = molecular target: Nuclear receptor subfamily 1 group I member 3 (Homo sapiens) (UniProt Q14994); test: qHTS assay to identify small molecule antagonists of the constitutive androstane receptor (CAR) signaling pathway (AID 1224838);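 also: HepG2 cells stably expressing hCAR with CYP2B6 luciferase reporter stimulated by CITCO; nearly all actives have a fitted effect of over 40% in size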
Sequence of Nuclear receptor subfamily 1 group I member 3 (Homo sapiens) (Q14994 whole entry, looked up): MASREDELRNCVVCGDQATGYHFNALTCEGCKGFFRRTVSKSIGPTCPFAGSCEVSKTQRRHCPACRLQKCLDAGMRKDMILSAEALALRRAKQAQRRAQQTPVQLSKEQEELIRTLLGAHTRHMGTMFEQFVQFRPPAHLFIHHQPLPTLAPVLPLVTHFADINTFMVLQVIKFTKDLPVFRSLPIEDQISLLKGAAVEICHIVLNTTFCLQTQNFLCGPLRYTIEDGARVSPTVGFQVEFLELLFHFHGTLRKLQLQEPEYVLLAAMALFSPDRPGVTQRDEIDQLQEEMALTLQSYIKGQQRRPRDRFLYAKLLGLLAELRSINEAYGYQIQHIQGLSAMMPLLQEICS
Summary of the method: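 Quantitative HTS in double-stable HepG2-CYP2B6-hCAR cells. After 4 h plating, cells get compound (15 concentrations) and CITCO at 50 nM final, incubate 24 h at 37 C, then ONE-Glo luminescence is read.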

[5] = molecular target: Nuclear receptor subfamily 1 group I member 3 (Homo sapiens) (UniProt Q14994); test: qHTS assay to identify small molecule agonists of the constitutive androstane receptor (CAR) signaling pathway (AID 1224839);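 also: HepG2 cells stably carrying human CAR and a CYP2B6 luciferase reporter; series mostly up to about 92 µM; nearly all actives have a fitted effect of over 15% in size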
Summary of the method: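 Cells were plated and incubated 4 hrs, then dosed with compounds at 15 concentrations. PK11195 was added to 0.75 uM final. After 24 hrs at 37 C, luciferase luminescence was measured.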

[6] = molecular target: Thyrotropin receptor (Homo sapiens) (UniProt P16473); test: qHTS assay to identify small molecule agonists of the thyroid stimulating hormone receptor (TSHR) signaling pathway (AID 1224843; calls by dose curve; also: nearly all actives have a fitted effect of over 45% in size)
Sequence of Thyrotropin receptor (Homo sapiens) (P16473 whole entry, looked up): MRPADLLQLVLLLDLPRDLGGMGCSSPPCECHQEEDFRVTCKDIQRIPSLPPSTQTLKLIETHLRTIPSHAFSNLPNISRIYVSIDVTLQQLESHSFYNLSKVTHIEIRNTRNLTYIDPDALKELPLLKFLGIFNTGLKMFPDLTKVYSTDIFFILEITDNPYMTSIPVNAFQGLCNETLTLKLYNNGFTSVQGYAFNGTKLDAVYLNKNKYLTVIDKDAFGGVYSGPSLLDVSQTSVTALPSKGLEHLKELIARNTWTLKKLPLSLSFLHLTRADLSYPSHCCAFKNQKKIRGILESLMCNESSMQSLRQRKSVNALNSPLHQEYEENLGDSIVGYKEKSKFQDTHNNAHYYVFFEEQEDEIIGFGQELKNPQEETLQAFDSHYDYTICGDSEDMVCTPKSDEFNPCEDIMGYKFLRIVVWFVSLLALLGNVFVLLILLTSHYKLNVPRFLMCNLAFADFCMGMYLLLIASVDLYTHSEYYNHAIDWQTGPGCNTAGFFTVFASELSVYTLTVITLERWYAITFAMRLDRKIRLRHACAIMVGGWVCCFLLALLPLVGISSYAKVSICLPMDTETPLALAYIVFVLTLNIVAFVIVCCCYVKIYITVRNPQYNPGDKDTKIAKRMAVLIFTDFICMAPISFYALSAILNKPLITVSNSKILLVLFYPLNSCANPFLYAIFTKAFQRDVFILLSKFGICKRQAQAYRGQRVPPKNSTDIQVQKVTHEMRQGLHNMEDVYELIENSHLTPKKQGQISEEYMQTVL
Summary of the method: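 TSHR-HEK293 cells in agonist mode, 30 min room-temperature step, then cAMP measured by competitive HTRF (cAMP-d2 with anti-cAMP cryptate) after 1 h at room temperature. Tested at 15 concentrations in triplicate.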

[7] = qHTS assay to identify small molecule agonists of the hypoxia (HIF-1) signaling pathway - cell viability counter screen (AID 1224844; calls by dose curve; also: nearly all actives have a fitted effect of over 50% in size)
Summary of the method: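 Luminescent ATP content (CellTiter-Glo, 30 min, room temperature) served as the viability measure in HRE-bla ME-180 cells exposed to compounds for 17 hrs in low-serum medium (0.5% dialyzed FBS).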

[8] = qHTS assay to identify small molecule agonists of H2AX (AID 1224845; active = well fitted activation curve with a large enough effect in the signal ratio in the repeat runs, not every such curve was filed as active; the % refers to the signal ratio)
Summary of the method: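 Wild-type CHO-K1 cells, plated overnight, exposed 3hr at 37C to 15 concentrations (0.76% DMSO final). Lysed, then HTRF anti-pH2AX (S139) cryptate and anti-H2AX-d2 antibodies, 24 hr room temperature; 665/620 nm emission read.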

[9] = qHTS assay to identify small molecule agonists of H2AX - cell viability counter screen (AID 1224847; calls by dose curve; also: top concentration of the series differs between compounds; nearly all actives have a fitted effect of over 30% in size)
Summary of the method: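 Cytotoxicity counter screen in wild-type CHO-K1 cells: a 3 hr compound treatment at 37C across 15 concentrations, followed by CellTiter-Glo luminescence to gauge viable cells.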

[10] = qHTS RealTime-Glo MT Cell Viability Assay in HepG2 cells - 24 hour (AID 1224867); also: nearly all actives have a fitted effect of over 50% in size
Summary of the method: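 Cells + NanoLuc/prosubstrate dispensed (600 cells/well) → 5 h at 37 C/5% CO2 → compounds in DMSO transferred → 40 h incubation at 37 C, luminescence read at 0, 8, 16, 24, 32, 40 h.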

[11] = qHTS RealTime-Glo MT Cell Viability Assay in HEK293 cells - 32 hour (AID 1224868); also: top concentration of the series differs between compounds; nearly all actives have a fitted effect of over 50% in size
Summary of the method: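 Tox21 10K qHTS, HEK293, 600 cells/well, RealTime-Glo reagent co-dispensed with cells; 5 h preincubation, compound by pintool, 37 C, luminescence at 0–40 h.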

[12] = A CellTox Green Cytotoxicity Assay to monitor cytotoxicity in HEK293 cells - 0 hour (AID 1224869); also: nearly all actives have a fitted effect of over 50% in size
Summary of the method: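 Each value comes from one timepoint of a single continuous run in which HEK293 cells with CellTox Green were exposed to compound for up to 40 h at 37 C, dye fluorescence rising with cell death.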

[13] = qHTS assay to identify small molecule antagonists of the estrogen related receptor signaling pathway with the pleiotropic PPARgamma coactivator (PGC) from Tox21 10K library - cell viability counter screen (AID 1224840; active = well fitted cell-killing curve with a large enough effect in the repeat runs, not every such curve was filed as active; also: nearly all actives have a fitted effect of over 40% in size)
Summary of the method: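 Compounds in DMSO, alongside positive and negative controls, were pinned onto PGC/ERR cells (2,000 per well). Exposure lasted 17.5 hours at 37 C, followed by a 30-minute CellTiter-Fluor incubation and fluorescence reading.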

[14] = qHTS assay to identify small molecule agonists of the hypoxia (HIF-1) signaling pathway (AID 1224846; active = well fitted activation curve with a large enough effect in the signal ratio in the repeat runs, not every such curve was filed as active; the % refers to the signal ratio)
Summary of the method: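 Measured by blue/green FRET after loading CCF4-AM: beta-lactamase expressed from a hypoxia response element in ME-180 cells. Test agents were delivered in DMSO and left 17 hrs; cells had been plated 5 hrs earlier in low-serum (0.5% dialyzed FBS) medium.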

[15] = qHTS assay to identify small molecule antagonists of the estrogen related receptor signaling pathway with the pleiotropic PPARgamma coactivator (PGC) from Tox21 10K library (AID 1224841; call rule not given here)
Summary of the method: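 Compound exposure ran 18 hours at 37 C in PGC/ERR cells (2,000/well) that had first rested 6 hours in a 37 C/5% CO2 incubator. Luciferase activity was then detected with One-Glo after a 30-minute room-temperature step.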

[16] = qHTS assay to identify small molecule agonists of the estrogen related receptor signaling pathway with the pleiotropic PPARgamma coactivator (PGC) from Tox21 10K library (AID 1224842); also: nearly all actives have a fitted effect of over 15% in size
Summary of the method: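 PGC/ERR reporter cell line, 2,000 cells per well, incubated 6 h at 37 C before 23 nL compound in DMSO was added. After 18 h at 37 C, One-Glo luminescence read following 30 min at room temperature.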

[17] = qHTS assay to identify small molecule antagonists of the estrogen related receptor (ERR) signaling pathway from Tox21 library (AID 1224848); also: nearly all actives have a fitted effect of over 50% in size
Summary of the method: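 ERR reporter cell line (from NTP) seeded 2,000 cells/well, rested 6 h at 37 C/5% CO2, then pin-dosed with compounds in DMSO. After 18 h at 37 C, ONE-Glo added; luminescence read after 30 min at room temperature.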

[18] = qHTS assay to identify small molecule agonists of the estrogen related receptor (ERR) signaling pathway from Tox21 library (AID 1224849; calls by dose curve; also: nearly all actives have a fitted effect of over 15% in size)
Summary of the method: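 We plated ERR reporter cells, waited 6 h, added compounds in DMSO by pin tool and incubated them 18 h at 37 C. ONE-Glo was then added and luminescence read after 30 min.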

[19] = molecular target: Luciferin 4-monooxygenase (Photinus pyralis) (UniProt P08659); test: qHTS assay to identify small molecule inhibitors of firefly luciferase (AID 1224835); also: series mostly up to about 120 µM; nearly all actives have a fitted effect of over 25% in size
Sequence of Luciferin 4-monooxygenase (Photinus pyralis) (P08659 whole entry, looked up): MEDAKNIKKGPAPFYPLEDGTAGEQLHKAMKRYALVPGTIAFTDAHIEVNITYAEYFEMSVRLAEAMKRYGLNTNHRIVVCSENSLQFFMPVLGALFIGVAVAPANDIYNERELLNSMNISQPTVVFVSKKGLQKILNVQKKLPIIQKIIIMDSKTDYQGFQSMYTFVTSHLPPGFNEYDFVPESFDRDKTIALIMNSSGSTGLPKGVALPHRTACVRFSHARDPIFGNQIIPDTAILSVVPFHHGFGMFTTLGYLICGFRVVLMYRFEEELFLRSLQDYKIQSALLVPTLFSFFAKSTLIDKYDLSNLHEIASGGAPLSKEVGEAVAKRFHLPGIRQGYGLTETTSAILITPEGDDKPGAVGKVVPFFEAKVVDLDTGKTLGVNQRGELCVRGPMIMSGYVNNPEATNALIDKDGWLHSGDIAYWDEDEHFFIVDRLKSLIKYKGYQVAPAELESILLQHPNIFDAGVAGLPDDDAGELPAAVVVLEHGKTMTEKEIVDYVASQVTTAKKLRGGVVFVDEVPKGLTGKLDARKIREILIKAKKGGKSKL
Summary of the method: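 Biochemical qHTS: compounds run as interplate titrations against purified firefly enzyme, with D-luciferin and ATP each at its KM concentration. Light output recorded by CCD imaging.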

Measured: Potency

CN/C(=C\[N+](=O)[O-])NCCSCc1csc(CN(C)C)n1
inactive: [1] | [2] | [3] | [4] | [5] | [6] | [7] | [8] | [9] | [10] | [11] | [12]

CCOC(=O)c1ccc(N)cc1
inactive: [2] | [3] | [4] | [5] | [13] | [6] | [7] | [8] | [9] | [10] | [11]

c1ccc2c(c1)Cc1ccccc1-2
inactive: [1] | [2] | [3] | [6] | [7] | [14] | [9] | [10] | [11] | [12]

OCc1ccccc1
inactive: [1] | [2] | [3] | [4] | [5] | [15] | [16] | [6] | [7] | [8] | [14] | [9] | [17] | [18] | [10] | [11] | [12]

C[C@]12CCC(=O)C=C1CC[C@@H]1[C@@H]2[C@@H](O)C[C@@]2(C)[C@H]1CC[C@]2(O)C(=O)CO
inactive: [1] | [2] | [3] | [5] | [6] | [7] | [8] | [9] | [12]

CN(C)c1ccc(O)c2c1C[C@H]1C[C@H]3[C@H](N(C)C)C(=O)C(C(N)=O)=C(O)[C@@]3(O)C(=O)C1=C2O
inactive: [19] | [2] | [3] | [4] | [5] | [6] | [7] | [14] | [9] | [10] | [11] | [12]

C=CCc1ccc(OC)c(OC)c1
inactive: [1] | [2] | [3] | [13] | [6] | [7] | [8] | [14] | [9] | [10] | [11] | [12]

CCO[Si](CCC#N)(OCC)OCC
inactive: [1] | [2] | [3] | [13] | [7] | [14] | [9] | [10] | [11]

CCCCCCCC=O
inactive: [1] | [2] | [3] | [13] | [7] | [14] | [9] | [10] | [11] | [12]

CC(=O)Oc1ccc(C)cc1
inactive: [1] | [2] | [3] | [7] | [8] | [14] | [9] | [10] | [11] | [12]

C=CC[N+](C)(C)CC=C
inactive: [1] | [2] | [3] | [6] | [7] | [8] | [14] | [9] | [10] | [11] | [12]

O=C(O)/C=C/C(=O)O
inactive: [19] | [2] | [3] | [4] | [6] | [7] | [14] | [9] | [10] | [11] | [12]

Cc1ccc(C(C)C)c(O)c1
inactive: [1] | [2] | [3] | [4] | [15] | [16] | [7] | [14] | [9] | [17] | [18] | [10] | [11] | [12]

CC1(C)CC(N)CC(C)(CN)C1 (stereo unspecified)
inactive: [1] | [2] | [3] | [13] | [6] | [7] | [8] | [14] | [9] | [10] | [11] | [12]

C=CC(C)CCCC(C)(C)O (stereo unspecified)
inactive: [1] | [2] | [3] | [4] | [5] | [6] | [7] | [14] | [9] | [10] | [11] | [12]

C[C@]12CC[C@@H]3c4ccc(O)cc4CC[C@H]3[C@@H]1C[C@@H](O)[C@@H]2O
inactive: [1] | [2] | [3] | [13] | [6] | [7] | [14] | [9] | [10] | [11] | [12]

COc1ccc(CCC(C)=O)cc1
inactive: [1] | [2] | [3] | [13] | [6] | [7] | [8] | [14] | [9] | [10] | [11] | [12]

C=C(C)[C@H]1CC=C(C)C(=O)C1
inactive: [1] | [2] | [3] | [6] | [7] | [8] | [14] | [9] | [10] | [11]

O=S(=O)(O)c1ccccc1
inactive: [1] | [2] | [3] | [15] | [16] | [6] | [7] | [14] | [9] | [17] | [18] | [10] | [11]

COCCOC(=O)c1ccccc1C(=O)OCCOC
inactive: [1] | [2] | [3] | [4] | [5] | [6] | [7] | [8] | [14] | [9] | [10] | [11] | [12]
